Rab9 promoter act – Rab9 promoter activation; AID 485297; Huh7 Rab9 promoter-luciferase reporter, luminescence, 24 h; Potency, µM (series often up to 9.22 µM), usual class: activators; 320,000 tested, 2.8% active; further: nearly all actives have a fitted effect of over 60% in size
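Cell-based reporter: Huh7 stable for Rab9 promoter-driven luciferase, plated in reduced-serum medium with 10% FBS at 1500 cells/well, compound-treated 24 h at 37 °C, luminescence read after 10 min reagent.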
ELG1 genotox – genotoxicity induction in ELG1-luciferase HEK293T cells; 330,000 tested, 1.3% active; Potency, µM (highest dose often 46 µM), most hits filed as activators; HEK293T ELG1-luciferase reporter, luminescence, 16 h; further: nearly all actives have a fitted effect of over 60% in size
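Screening used a luciferase reporter fused to human ELG1 in HEK293T cells. Luminescence was read on a CCD plate imager after 16 hr exposure and 30 min ONE-Glo incubation.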
FLuc modulator – counter-screen for miR-21 project: firefly luciferase inhibitors or activators | 360,000 tested, 6.9% active | P08659 | purified FLuc, Km substrates, luminescence inhibition | Potency, µM (titrated, usually from 57.5 µM), hits mostly inhibitors; further: nearly all actives have a fitted effect of over 55% in size
Target sequence (P08659 whole entry, looked up): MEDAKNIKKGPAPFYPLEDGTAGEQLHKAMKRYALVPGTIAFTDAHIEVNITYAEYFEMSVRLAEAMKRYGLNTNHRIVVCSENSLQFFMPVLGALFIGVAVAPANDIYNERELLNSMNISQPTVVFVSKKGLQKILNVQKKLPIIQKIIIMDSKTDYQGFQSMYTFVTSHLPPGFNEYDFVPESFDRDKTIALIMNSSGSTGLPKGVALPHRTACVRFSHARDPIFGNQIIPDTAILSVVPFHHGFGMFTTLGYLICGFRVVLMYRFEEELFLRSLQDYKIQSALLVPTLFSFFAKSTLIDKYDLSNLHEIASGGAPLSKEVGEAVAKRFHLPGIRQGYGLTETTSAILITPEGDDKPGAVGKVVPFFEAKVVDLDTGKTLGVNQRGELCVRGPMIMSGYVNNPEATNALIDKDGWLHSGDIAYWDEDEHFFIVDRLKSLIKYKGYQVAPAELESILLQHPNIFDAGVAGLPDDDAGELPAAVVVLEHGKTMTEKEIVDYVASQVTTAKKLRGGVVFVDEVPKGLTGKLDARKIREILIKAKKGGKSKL
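Purified P. pyralis luciferase, 10 nM final, with Km-level 10 uM D-luciferin and 10 uM ATP in 50 mM Tris acetate pH 7.5, 10 mM Mg acetate, 0.01% Tween-20, 0.05% BSA; 6-point qHTS titration about 60 µM downward; luminescence read.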
NPC1 prom act – activators of NPC1 promoter. Potency, µM (doses to about 9.22 µM), most hits filed as activators. 320,000 tested, 2.4% active. Huh7 NPC1 promoter luciferase reporter, 24 h. AID 485313; further: nearly all actives have a fitted effect of over 60% in size
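Huh7 reporter cells (NPC1 promoter driving luciferase) are dosed with compound for 24 h at 37 °C, 5% CO2; luciferase detection reagent is then added and luminescence measured after 10 min at ambient temperature.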
SMN2 splice enh – increases expression of the SMN2 splice variant; HEK293 SMN2-luciferase splicing reporter, luminescence, 30-36 h; Potency, µM (titrated, usually from 46.1 µM), usual class: activators; 210,000 tested, 2.8% active; further: nearly all actives have a fitted effect of over 55% in size
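HEK293 cells carry an SMN2 minigene-luciferase reporter in which exon 7 inclusion puts luciferase in frame. Cells were seeded at 2000 cells/well, attached for 10-12 hours, then exposed to compounds for 30-36 hours at 37C before ONE-Glo luminescence.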
Numbers stand for hits; . = inactive; ? = inconclusive; / = not tested or not shown; [ ] = remark or other dose. This is a sample that favours compounds with a hit; in the whole collection about 7.4% have one here. The call rests on the fitted dose curve; in most records, active means well fitted curve in the direction sought with a large enough effect; inconclusive means small, poorly fitted or top-dose-only effect, or another doubt; inactive means no such curve, though single readings can be large; an effect the other way counts as inactive or inconclusive.

SMILES | Rab9 promoter act | ELG1 genotox | FLuc modulator | NPC1 prom act | SMN2 splice enh
CCOc1ccccc1CNC(=O)c1ccc2c(c1)sc1nc(-c3cccc(OC)c3)cn12 | / | / | . | / | /
O=C(Nc1ccccn1)c1ccc(Cl)c(S(=O)(=O)N2CCc3ccccc32)c1 | . | . | . | . | /
O=C(C1CCC1)N1CCCc2cc(S(=O)(=O)Nc3ccc(F)cc3)ccc21 | / | / | . | / | /
Oc1cc(Br)ccc1C=Nc1ccc(N2CCCCC2)cc1 | . | . | 1.2µM | . | /
Fc1ccc(-c2csc(N3CCOCC3)n2)cc1 | 2.51µM | . | 21.3µM | 3.98µM | /
Cc1nc(-c2ccccc2)nc2sc(C(=O)c3ccc(F)cc3)c(N)c12 | . | . | . | . | /
O=C(N/N=C/C(Cl)=C/c1ccccc1)c1ccccc1F | ? | ? | 12µM | ? | /
Cn1ncc(Cl)c1C(=O)NNC(=O)Nc1cccc2ccccc12 | . | . | . | . | /
S=C(NCCN1CCOCC1)N1CCN(c2cccc(Cl)c2)CC1 | . | . | . | . | /
CCOC(=O)N1CCN(S(=O)(=O)c2ccc(C(=O)Nc3ccc4c(c3)C(=O)NC4=O)cc2)CC1 | . | . | . | . | .
COc1ccc2[nH]c3c(NCCC4=CCCCC4)ncnc3c2c1 | . | . | 10.7µM | . | .
COc1ccccc1CN=C1NC(=O)C(CC(=O)Nc2ccc(C(C)=O)cc2)S1 (stereo unspecified) | . | . | . | . | /
Cc1n[nH]c(C)c1Cc1c(F)cccc1Cl | . | . | . | . | /
COC(=O)c1sccc1N/N=C/c1ccc(OC)c(OC)c1OC | ? | ? | 15µM | ? | 14µM
Cc1onc(-c2ccccc2Cl)c1C(=O)OCC(=O)N1CCCc2ccccc21 | . | . | . | . | .
Cc1ccc(C(=O)N/N=C\C2CC=CCC2)cc1[N+](=O)[O-] (stereo unspecified) | . | . | . | . | /
Cc1cc(-c2n[nH]c(=S)n2/N=C/C=C/c2ccccc2)n[nH]1 | . | . | . | . | .
C/C(=N\N=c1/sc2ccccc2n1C)c1ccccn1 | ? | ? | 16.9µM | ? | ?
COc1ccc(-c2nnc(SCC(=O)N3CCOCC3)o2)cc1 | 4.5µM | 21µM | 21µM | ? | 14µM
Cc1ccc(N=CC2=C(O)CC(c3ccco3)CC2=O)cc1 (stereo unspecified) | . | . | 10.7µM | . | .
CC1=NN2C(=N)/C(=C\c3cc(C)n(-c4ccccc4)c3C)C(=O)N=C2S1 | . | . | 4.8µM | . | .
CCOC(=O)c1ccccc1NC(=O)c1cn(CC)c2nc(C)ccc2c1=O | 0.79µM | ? | 3.4µM | 1µM | .
CCc1ccc2c(c1)c1nc(C)sc1n2CC | . | . | 19µM | . | .
O=C(c1ccccc1)n1ccc(-c2cnc(-c3ccccc3)s2)n1 | 1.58µM | 1.64µM | 4.26µM | 1.41µM | 3.55µM
CSc1ccccc1OCc1cc(C(=O)NCc2ccc(C)s2)no1 | . | . | ? | . | /
SMILES | Rab9 promoter act | ELG1 genotox | FLuc modulator | NPC1 prom act | SMN2 splice enh
CN(C)c1ccc(-c2n[nH]c(=S)n2-c2ccccc2)cc1 | . | . | . | . | .
COc1ccc2cc(C3(C)NC(=O)N(CC(=O)N4CCCCC4)C3=O)ccc2c1 (stereo unspecified) | / | . | / | / | /
O=C(Nc1cccnc1)c1cc(-c2ccccc2O)on1 | . | . | 1.35µM | . | /
CCn1c(NCc2cccs2)nc2ccccc21 | . | . | . | . | ?
CCCCNC(=O)C(Cc1ccccc1)NS(=O)(=O)c1ccc2c(c1)c(=O)n(C)c(=O)n2C (stereo unspecified) | . | . | . | . | .
Cc1cc(C)c2nc(NC(=O)c3ccc(OCC4CCCO4)cc3)sc2c1 (stereo unspecified) | . | . | 11µM | . | .
N#Cc1cc2c(nc1SCC(=O)Nc1sc3c(c1C#N)CCC3)CCCCCC2 | . | . | . | . | .
O=C(Nc1ccccc1)Nc1cccc(Cl)c1Cl | . | . | 11µM | . | .
COc1ccc(NC(=O)c2sc(Cl)nc2-c2ccccc2)cc1 | . | . | . | . | .
CC(=O)c1ccccc1OCC(=O)Nc1cccc(S(=O)(=O)N2CCCC2)c1 | . | . | 17µM | . | /
CCC(=O)c1ccc(O)cc1 | . | . | . | . | .
CCOc1ccc(NC(=O)Cc2ccccc2)c([N+](=O)[O-])c1 | . | . | . | . | .
CC(C)(C)c1ccc(COc2ccsc2C(=O)O)cc1 | ? | . | 15.1µM | . | .
Cc1ccc(C2=NN=C(NC(=O)C(F)(F)F)SC2)cc1 | 0.79µM | ? | 17µM | 1.4µM | /
Cc1ccc(/C=N/Nc2ccc(Cl)c(C(=O)O)c2)s1 | 0.32µM | ? | 4.8µM | 0.32µM | 0.89µM
Cc1ccc(-c2nnc(SCC#CCOC(=O)c3ccco3)o2)cc1 | ? | ? | 17µM | . | .
O=C(Cc1cccc([N+](=O)[O-])c1)NCc1nc2cccnc2n1Cc1ccc(F)cc1 | / | / | . | / | /
O=C(Nc1ccc2c(c1)OCO2)c1cc2nc(C3CC3)cc(C(F)(F)F)n2n1 | . | . | . | . | .
CC(=O)CSCc1ccccn1 | / | / | / | / | .[9.22 µM]
O=C1COc2ccc(-c3csc(NCC4CCCO4)n3)cc2N1 (stereo unspecified) | . | . | 17µM | . | .
CCCN1CCN(CCCNC(=O)Cn2nc(C)n3c(cc4cc(OC)ccc43)c2=O)CC1 | . | . | . | . | /
O=C(Cn1cnc2c(oc3ccccc32)c1=O)c1ccccc1 | ? | ? | 15µM | 2.5µM | ?
Cc1ccc(OCc2cn3cccnc3n2)cc1 | 2.8µM | 18µM | 21µM | 3.5µM | 8.9µM
CCOc1cc(/C=C2\SC(=S)N(Nc3ccccc3)C2=O)ccc1O | . | ? | 6.75µM | ? | .
CCOC(=O)c1sc2nc3n(c(=O)c2c1C)CCC3 | . | . | ? | . | .
SMILES | Rab9 promoter act | ELG1 genotox | FLuc modulator | NPC1 prom act | SMN2 splice enh
Cc1cccc(-n2c(=O)c3c(c4cc(C)ccc4n3C)n(CC(=O)N3CCCC3)c2=O)c1 | / | / | . | / | /
O=C(OCC(=O)c1c[nH]c2ccccc12)c1ccco1 | . | 16µM | 9.5µM | . | .
Cc1cc(C)n2nc(-c3ccc(Cl)cc3)nc2n1 | / | / | 15µM | / | 16µM
S=c1[nH]nc(-c2ccncc2)n1/N=C/C=C/c1ccccc1 | . | . | ? | . | /
CCN1CCN(C(c2cccc(F)c2)c2c(O)cc(C)n(Cc3ccco3)c2=O)CC1 (stereo unspecified) | / | / | . | / | /
O=C1C(=C2SCCCS2)CC/C1=C\c1ccc(F)cc1 | ? | ? | 0.067µM | ? | .
CCOc1ccc(C(=O)/C=C/c2ccc(OC)c(OC)c2)cc1 | . | . | 17µM | . | .
O=C1c2ccccc2C(=O)C1c1ccc(O)cc1 | . | . | ? | . | .
O=C(Nc1nc2n(n1)C(c1ccc(F)cc1)C=C(c1ccccc1)N2)c1ccco1 (stereo unspecified) | / | / | . | / | /
O=C1c2cccc([N+](=O)[O-])c2C(=O)N1c1ncn[nH]1 | / | / | / | / | .[9.22 µM]
